Numbering of substitutions follows the chain as printed; changes in the protein carry UniProt numbers. Whole data set: some 16,000 sequences, median “ka relative to ugcaugu” near 0.0091, cut for the highest 2% near 0.032. For the sample, the highest values were picked, then their nearest neighbours and some sequences at random.

Sequences and labels used below:
T1: RBFOX1 RRM (Homo sapiens, UniProt Q9NWB1 109-208)
T1 sequence: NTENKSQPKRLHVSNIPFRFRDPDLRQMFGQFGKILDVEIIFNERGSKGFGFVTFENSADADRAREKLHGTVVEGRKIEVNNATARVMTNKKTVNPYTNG

B1: UCUUGAA (DNA:RNA)
RNA: GGGAGACCGGAAUUCAGAUUGUCCUCUUGAAUUAAAUCCCGUCGUAGCCACCA
DNA 1: CAATCTGAATTCCGGTCTCCC
DNA 2: TGGTGGCTACGACGGGATT
B2: CUGUACU (DNA:RNA)
RNA: B1 RNA with U25C, C26U, U27G, G29A, A30C, A31U
DNA 1: CAATCTGAATTCCGGTCTCCC
DNA 2: TGGTGGCTACGACGGGATT
B3: UAUUACG (DNA:RNA)
RNA: B1 RNA with C26A, G29A, A30C, A31G
DNA 1: CAATCTGAATTCCGGTCTCCC
DNA 2: TGGTGGCTACGACGGGATT
B4: ACCUGUG (DNA:RNA)
RNA: B1 RNA with U25A, U27C, A30U, A31G
DNA 1: CAATCTGAATTCCGGTCTCCC
DNA 2: TGGTGGCTACGACGGGATT
B5: GAUAUAG (DNA:RNA)
RNA: B1 RNA with U25G, C26A, U28A, G29U, A31G
DNA 1: CAATCTGAATTCCGGTCTCCC
DNA 2: TGGTGGCTACGACGGGATT
B6: CUUAACU (DNA:RNA)
RNA: B1 RNA with U25C, C26U, U28A, G29A, A30C, A31U
DNA 1: CAATCTGAATTCCGGTCTCCC
DNA 2: TGGTGGCTACGACGGGATT
B7: AAGGGCU (DNA:RNA)
RNA: B1 RNA with U25A, C26A, U27G, U28G, A30C, A31U
DNA 1: CAATCTGAATTCCGGTCTCCC
DNA 2: TGGTGGCTACGACGGGATT
B8: UUGAAUC (DNA:RNA)
RNA: B1 RNA with C26U, U27G, U28A, G29A, A30U, A31C
DNA 1: CAATCTGAATTCCGGTCTCCC
DNA 2: TGGTGGCTACGACGGGATT
B9: UUGAAUG (DNA:RNA)
RNA: B1 RNA with C26U, U27G, U28A, G29A, A30U, A31G
DNA 1: CAATCTGAATTCCGGTCTCCC
DNA 2: TGGTGGCTACGACGGGATT
B10: UUAAAUG (DNA:RNA)
RNA: B1 RNA with C26U, U27A, U28A, G29A, A30U, A31G
DNA 1: CAATCTGAATTCCGGTCTCCC
DNA 2: TGGTGGCTACGACGGGATT
B11: GCUUGAU (DNA:RNA)
RNA: B1 RNA with U25G, A31U
DNA 1: CAATCTGAATTCCGGTCTCCC
DNA 2: TGGTGGCTACGACGGGATT
B12: UACUGGA (DNA:RNA)
RNA: B1 RNA with C26A, U27C, A30G
DNA 1: CAATCTGAATTCCGGTCTCCC
DNA 2: TGGTGGCTACGACGGGATT
B13: UCGUGAG (DNA:RNA)
RNA: B1 RNA with U27G, A31G
DNA 1: CAATCTGAATTCCGGTCTCCC
DNA 2: TGGTGGCTACGACGGGATT
B14: UGGCCGA (DNA:RNA)
RNA: B1 RNA with C26G, U27G, U28C, G29C, A30G
DNA 1: CAATCTGAATTCCGGTCTCCC
DNA 2: TGGTGGCTACGACGGGATT
B15: UGGCCUC (DNA:RNA)
RNA: B1 RNA with C26G, U27G, U28C, G29C, A30U, A31C
DNA 1: CAATCTGAATTCCGGTCTCCC
DNA 2: TGGTGGCTACGACGGGATT
B16: UGUGGCC (DNA:RNA)
RNA: B1 RNA with C26G, U28G, A30C, A31C
DNA 1: CAATCTGAATTCCGGTCTCCC
DNA 2: TGGTGGCTACGACGGGATT
B17: UGGCCGG (DNA:RNA)
RNA: B1 RNA with C26G, U27G, U28C, G29C, A30G, A31G
DNA 1: CAATCTGAATTCCGGTCTCCC
DNA 2: TGGTGGCTACGACGGGATT
B18: UGGCCUG (DNA:RNA)
RNA: B1 RNA with C26G, U27G, U28C, G29C, A30U, A31G
DNA 1: CAATCTGAATTCCGGTCTCCC
DNA 2: TGGTGGCTACGACGGGATT
B19: UGGCCGC (DNA:RNA)
RNA: B1 RNA with C26G, U27G, U28C, G29C, A30G, A31C
DNA 1: CAATCTGAATTCCGGTCTCCC
DNA 2: TGGTGGCTACGACGGGATT
B20: UGCGGUG (DNA:RNA)
RNA: B1 RNA with C26G, U27C, U28G, A30U, A31G
DNA 1: CAATCTGAATTCCGGTCTCCC
DNA 2: TGGTGGCTACGACGGGATT
B21: CAUGUGG (DNA:RNA)
RNA: B1 RNA with U25C, C26A, U28G, G29U, A30G, A31G
DNA 1: CAATCTGAATTCCGGTCTCCC
DNA 2: TGGTGGCTACGACGGGATT
B22: GCUACAC (DNA:RNA)
RNA: B1 RNA with U25G, U28A, G29C, A31C
DNA 1: CAATCTGAATTCCGGTCTCCC
DNA 2: TGGTGGCTACGACGGGATT
B23: CAAUAAC (DNA:RNA)
RNA: B1 RNA with U25C, C26A, U27A, G29A, A31C
DNA 1: CAATCTGAATTCCGGTCTCCC
DNA 2: TGGTGGCTACGACGGGATT
B24: CGAGGGG (DNA:RNA)
RNA: B1 RNA with U25C, C26G, U27A, U28G, A30G, A31G
DNA 1: CAATCTGAATTCCGGTCTCCC
DNA 2: TGGTGGCTACGACGGGATT
B25: AAUAUAG (DNA:RNA)
RNA: B1 RNA with U25A, C26A, U28A, G29U, A31G
DNA 1: CAATCTGAATTCCGGTCTCCC
DNA 2: TGGTGGCTACGACGGGATT
B26: GCUGCUA (DNA:RNA)
RNA: B1 RNA with U25G, U28G, G29C, A30U
DNA 1: CAATCTGAATTCCGGTCTCCC
DNA 2: TGGTGGCTACGACGGGATT
B27: UGGAGGC (DNA:RNA)
RNA: B1 RNA with C26G, U27G, U28A, A30G, A31C
DNA 1: CAATCTGAATTCCGGTCTCCC
DNA 2: TGGTGGCTACGACGGGATT
B28: UGGAUUG (DNA:RNA)
RNA: B1 RNA with C26G, U27G, U28A, G29U, A30U, A31G
DNA 1: CAATCTGAATTCCGGTCTCCC
DNA 2: TGGTGGCTACGACGGGATT
B29: UGCUGGA (DNA:RNA)
RNA: B1 RNA with C26G, U27C, A30G
DNA 1: CAATCTGAATTCCGGTCTCCC
DNA 2: TGGTGGCTACGACGGGATT
B30: UGGAUGG (DNA:RNA)
RNA: B1 RNA with C26G, U27G, U28A, G29U, A30G, A31G
DNA 1: CAATCTGAATTCCGGTCTCCC
DNA 2: TGGTGGCTACGACGGGATT
B31: UGGAUUC (DNA:RNA)
RNA: B1 RNA with C26G, U27G, U28A, G29U, A30U, A31C
DNA 1: CAATCTGAATTCCGGTCTCCC
DNA 2: TGGTGGCTACGACGGGATT
B32: UCCUGGA (DNA:RNA)
RNA: B1 RNA with U27C, A30G
DNA 1: CAATCTGAATTCCGGTCTCCC
DNA 2: TGGTGGCTACGACGGGATT
B33: UGGAAUC (DNA:RNA)
RNA: B1 RNA with C26G, U27G, U28A, G29A, A30U, A31C
DNA 1: CAATCTGAATTCCGGTCTCCC
DNA 2: TGGTGGCTACGACGGGATT
B34: UGAUGGA (DNA:RNA)
RNA: B1 RNA with C26G, U27A, A30G
DNA 1: CAATCTGAATTCCGGTCTCCC
DNA 2: TGGTGGCTACGACGGGATT
B35: UGAGUCU (DNA:RNA)
RNA: B1 RNA with C26G, U27A, U28G, G29U, A30C, A31U
DNA 1: CAATCTGAATTCCGGTCTCCC
DNA 2: TGGTGGCTACGACGGGATT
B36: UGGAUGC (DNA:RNA)
RNA: B1 RNA with C26G, U27G, U28A, G29U, A30G, A31C
DNA 1: CAATCTGAATTCCGGTCTCCC
DNA 2: TGGTGGCTACGACGGGATT
B37: UGGAUGA (DNA:RNA)
RNA: B1 RNA with C26G, U27G, U28A, G29U, A30G
DNA 1: CAATCTGAATTCCGGTCTCCC
DNA 2: TGGTGGCTACGACGGGATT
B38: UGGAGUC (DNA:RNA)
RNA: B1 RNA with C26G, U27G, U28A, A30U, A31C
DNA 1: CAATCTGAATTCCGGTCTCCC
DNA 2: TGGTGGCTACGACGGGATT

The target of the assay is T1, RBFOX1 RRM. Put plainly: EMSA; HiTS-Eq, 1 nM pool, 10 min; buffer printed only for the single-RNA assays: 10 mM Tris pH 7.5, 150 mM NaCl, 3.4 mM EDTA, 0.001% NP-40, 30 C. The note with it: tags: His6 N-terminal (pET28a); label: 5' 32P. In outline:
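Purified RbFox RRM, wild type or mutant, was incubated for 10 min in 50 µL with 1 nM of a 5′-radiolabelled RNA pool carrying 7 randomized nucleotides, whose flanks were annealed to DNA oligonucleotides, over a series of increasing protein concentrations. Unbound RNA was resolved on 8% native PAGE, cut out, reverse-transcribed, barcoded by PCR and sequenced on an Illumina HiSeq 2500. Relative association constants were derived from changes in read counts for each RNA species versus the control reaction and normalised to the cognate motif.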
For orientation: Mobility shift assays separate free from complexed probe on a gel.
Take B1: the binding signal was 0.0145 KA relative to UGCAUGU.
With B2 the figure was 0.00801 KA relative to UGCAUGU; with B3, 0.0123 KA relative to UGCAUGU.
With B4 the figure was 0.00788 KA relative to UGCAUGU; with B5, 0.0101 KA relative to UGCAUGU.
Turning to B6, the binding signal was 0.0019 KA relative to UGCAUGU.
With B7 the figure was 0.0102 KA relative to UGCAUGU; with B8, 0.0179 KA relative to UGCAUGU; with B9, 0.037 KA relative to UGCAUGU.
With B10 the figure was 0.0123 KA relative to UGCAUGU; with B11, 0.0264 KA relative to UGCAUGU.
Regarding B12, the binding signal is 0.00358 KA relative to UGCAUGU.
To B13 belongs 0.00953 KA relative to UGCAUGU.
With B14 the figure was 0.0244 KA relative to UGCAUGU; with B15, 0.0279 KA relative to UGCAUGU; with B16, 0.0234 KA relative to UGCAUGU.
With B17 the figure was 0.0318 KA relative to UGCAUGU.
Consider B18, for which the binding signal is 0.0426 KA relative to UGCAUGU.
For B19, the binding signal is 0.0225 KA relative to UGCAUGU.
To B20 belongs 0.0288 KA relative to UGCAUGU; to B21, 0.00494 KA relative to UGCAUGU.
To B22 belongs 0.00819 KA relative to UGCAUGU; to B23, 0.00247 KA relative to UGCAUGU; to B24, 0.00639 KA relative to UGCAUGU.
Consider B25, for which the binding signal is 0.00237 KA relative to UGCAUGU.
With B26 the figure was 0.0167 KA relative to UGCAUGU.
To B27 belongs 0.0186 KA relative to UGCAUGU.
With B28 the figure was 0.0448 KA relative to UGCAUGU.
Turning to B29, the binding signal is 0.0106 KA relative to UGCAUGU.
To B30 belongs 0.0304 KA relative to UGCAUGU; to B31, 0.0192 KA relative to UGCAUGU.
With B32 the figure was 0.00715 KA relative to UGCAUGU.
In the case of B33, the binding signal is 0.0233 KA relative to UGCAUGU.
To B34 belongs 0.00526 KA relative to UGCAUGU.
With B35 the figure was 0.0175 KA relative to UGCAUGU; with B36, 0.0582 KA relative to UGCAUGU; with B37, 0.0437 KA relative to UGCAUGU.
To B38 belongs 0.0349 KA relative to UGCAUGU.
